From PubChem BioAssay (NCI)
About 83,000 compounds went through this panel and 20% of them were active in at least one assay; those are over-represented in the sample as a whole.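 The endpoint reported here, percent growth, reads 100 for growth as untreated, 0 for no net growth and -100 for all cells dead.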 Activity calls are given as the source filed them. The calls were made as follows: active = growth percent below 10; inactive = the rest.

Experiments:
Assay in all cases: NCI-60 one-dose screen, 48 h (100 = growth as untreated, 0 = no growth, -100 = all killed)
Conditions in all cases: 10 µM unless noted
HCT-15 colon = test system: HCT-15 colon
HT29 colon = test system: HT29 colon
SNB-19 CNS = test system: SNB-19 CNS
U251 CNS = test system: U251 CNS
PC-3 prostate = test system: PC-3 prostate
UACC-62 melanoma = test system: UACC-62 melanoma
LOX IMVI melanoma = test system: LOX IMVI melanoma
SK-MEL-28 melanoma = test system: SK-MEL-28 melanoma
SK-MEL-5 melanoma = test system: SK-MEL-5 melanoma

Measured: growth

CCN(CC)CC(C)(C)C(=O)/C=C/c1ccc(Cl)c(Cl)c1
active: HCT-15 colon -34% | HT29 colon -47.4% | SNB-19 CNS -30.1% | U251 CNS -45.8% | PC-3 prostate -33.8% | UACC-62 melanoma -56.2% | LOX IMVI melanoma -82.4% | SK-MEL-28 melanoma -35.5%

CCCCCCCCCCCCCCNCc1ccccc1
inactive: HCT-15 colon 45.6% | HT29 colon 26.1% | SNB-19 CNS 85.6% | U251 CNS 57.6% | PC-3 prostate 81.7% | UACC-62 melanoma 99.1% | LOX IMVI melanoma 53.3% | SK-MEL-28 melanoma 82.4%

Cc1cc2nc(CS)[nH]c2cc1C
inactive: HCT-15 colon 101% | HT29 colon 89.9% | SNB-19 CNS 93.3% | U251 CNS 85.1% | PC-3 prostate 87.4% | UACC-62 melanoma 84.4% | LOX IMVI melanoma 88% | SK-MEL-28 melanoma 89.5%

CCN1/C(=C\c2cc[n+](CC)c3ccccc23)C=Cc2ccccc21
inactive: HCT-15 colon 29.7% | SNB-19 CNS 17.1% | U251 CNS 17% | PC-3 prostate 11.4%
active: HT29 colon 8.56% | SK-MEL-5 melanoma -74.4% | UACC-62 melanoma -21.4% | LOX IMVI melanoma 4.04% | SK-MEL-28 melanoma 3%

CCC(CCCN(CC)CCc1ccccc1)OC(=O)c1cc(OC)c(OC)c(OC)c1 (configuration not stated)
inactive: HCT-15 colon 89.8% | HT29 colon 57.3% | SNB-19 CNS 92.3% | U251 CNS 90.8% | PC-3 prostate 82.4% | UACC-62 melanoma 90.7% | LOX IMVI melanoma 80.9% | SK-MEL-28 melanoma 98.5%

CNc1ccc2c(c1)c1ccccc1n2C
inactive: HCT-15 colon 104% | HT29 colon 115% | SNB-19 CNS 111% | U251 CNS 95.9% | PC-3 prostate 96% | SK-MEL-5 melanoma 101% | UACC-62 melanoma 100% | LOX IMVI melanoma 99.9% | SK-MEL-28 melanoma 117%

CC1(C)CC([P+](c2ccccc2)(c2ccccc2)c2ccccc2)=NN1
inactive: HCT-15 colon 94.3% | HT29 colon 24.9% | SNB-19 CNS 44.5% | U251 CNS 25.5% | PC-3 prostate 29.1% | SK-MEL-5 melanoma 12.4% | UACC-62 melanoma 32.2% | LOX IMVI melanoma 43.1% | SK-MEL-28 melanoma 67.9%

N#CSCc1ccc(CSC#N)c(Cl)c1
inactive: HCT-15 colon 37.1% | HT29 colon 34.7% | SNB-19 CNS 84% | U251 CNS 85.8% | PC-3 prostate 81.6% | SK-MEL-5 melanoma 65.2% | UACC-62 melanoma 72.2% | LOX IMVI melanoma 46.6% | SK-MEL-28 melanoma 83.3%

N#CC1C(=O)SC2c3ccccc3C(=O)c3ccccc3C12 (configuration not stated)
inactive: HCT-15 colon 111% | HT29 colon 97.7% | SNB-19 CNS 99.4% | U251 CNS 92% | PC-3 prostate 82.1% | SK-MEL-5 melanoma 97.2% | UACC-62 melanoma 89.2% | LOX IMVI melanoma 95.3% | SK-MEL-28 melanoma 112%
